High-throughput results from PubChem BioAssay.
Shown are actives, neighbours in structure and some others; about 4.8% of the full set was active somewhere.
MPTP block = permeability transition pore inhibition; isolated mouse mitochondria, Ca2+ swelling absorbance, 30 min; inhibition, % at 10 µM; 360,000 compounds, 1.4% hits; AID 602449;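 active means inhibition of 50% or more, scaled per plate between neutral and stimulator controls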;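 further: 0% = DMSO wells given calcium and 100% = 1 mM EGTA wells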
Calb FLC = affects C. albicans growth with fluconazole; 300,000 compounds, 0.57% hits; C. albicans CaCi-2 (fluconazole-resistant clinical isolate) + fluconazole, Alamar Blue growth, 48 h; growth inhibition, % (test concentration not listed); AID 1979;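 active means growth inhibition above about 58% in most replicates, limit read from the data, passing the limit was not always enough; inconclusive means exactly half the replicates above a set limit; inactive means most replicates below a set limit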;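 further: all wells also contain fluconazole at 8 µg/ml as a sub-toxic cotreatment; 0% = median of DMSO wells and 100% = median of geldanamycin control wells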
CSC inhib = cancer stem cell inhibition | inhibition, % at 7.5 µM | AID 2717 | cancer stem cell-like cells viability, luminescence | 300,000 compounds, 1.1% hits; in the data active means inhibition above about 75%; inconclusive means no clear call, values can overlap the other calls; tested in HMLE shEcad cells
Mdm2 MdmX PPI = inhibitors of human Mdm2/MdmX interaction; O15151+Q00987; SaOS-2 split-luciferase Mdm2/MdmX complementation, luminescence; inhibition, % at 8 µM; 330,000 compounds, 3% hits;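 active means inhibition of at least 50% at 8 µM in the primary screen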
Target sequence (O15151 whole entry, looked up): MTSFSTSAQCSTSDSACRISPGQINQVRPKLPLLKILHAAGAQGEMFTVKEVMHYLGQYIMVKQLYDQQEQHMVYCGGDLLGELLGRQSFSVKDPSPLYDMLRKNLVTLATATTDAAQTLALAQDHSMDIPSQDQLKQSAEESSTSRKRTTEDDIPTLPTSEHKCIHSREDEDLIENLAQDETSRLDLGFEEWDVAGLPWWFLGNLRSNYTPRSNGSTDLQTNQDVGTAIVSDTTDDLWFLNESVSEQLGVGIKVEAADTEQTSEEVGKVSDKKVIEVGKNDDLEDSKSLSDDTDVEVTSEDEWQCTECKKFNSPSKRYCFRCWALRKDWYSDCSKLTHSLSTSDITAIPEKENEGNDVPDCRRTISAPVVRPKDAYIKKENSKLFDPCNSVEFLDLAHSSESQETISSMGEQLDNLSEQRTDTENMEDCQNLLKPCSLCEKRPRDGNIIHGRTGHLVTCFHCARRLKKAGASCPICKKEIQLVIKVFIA
Target sequence (Q00987 whole entry, looked up): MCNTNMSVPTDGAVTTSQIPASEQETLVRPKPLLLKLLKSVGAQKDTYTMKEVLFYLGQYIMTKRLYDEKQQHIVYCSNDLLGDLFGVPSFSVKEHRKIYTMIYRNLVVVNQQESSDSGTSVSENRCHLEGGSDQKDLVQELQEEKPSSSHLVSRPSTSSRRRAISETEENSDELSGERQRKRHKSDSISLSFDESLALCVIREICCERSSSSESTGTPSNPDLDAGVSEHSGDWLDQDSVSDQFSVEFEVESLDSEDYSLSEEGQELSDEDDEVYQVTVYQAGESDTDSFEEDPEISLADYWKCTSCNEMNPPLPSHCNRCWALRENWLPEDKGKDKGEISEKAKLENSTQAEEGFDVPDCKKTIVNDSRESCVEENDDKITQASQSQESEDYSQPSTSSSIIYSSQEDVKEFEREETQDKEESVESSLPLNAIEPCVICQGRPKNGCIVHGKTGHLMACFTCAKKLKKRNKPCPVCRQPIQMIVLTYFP
Beta apoptosis = blocks beta cell apoptosis; protection from apoptosis, % (no concentration beside the values); INS-1E cytokine-induced death, ATP luminescence, 48 h; percent of positive-control rescue, neutral wells zero; 300,000 compounds, 0.8% hits; AID 435005;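 active means Every replicate reaches about 75%, or at least half do and their mean reaches it too, limit read from the data; inconclusive means At least half of replicates reach the limit but their mean does not; inactive means Under half of replicates reach the limit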;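 further: 0% = cytokine-treated negative control wells and 100% = positive control rescue; higher means more ATP so stronger rescue from cytokine killing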
* marks the source's active call; other numbers are inactive results; u = inconclusive; x = not tested or not shown.

SMILES | MPTP block | Calb FLC | CSC inhib | Mdm2 MdmX PPI | Beta apoptosis
COc1cccc(-c2oc3c(c2C#CC2(N)CCCCC2)C(O)CCC3)c1 (stereo unspecified) | 3.4 | x | x | x | x
Oc1ccc(N=Nc2ccc3ccccc3c2)cc1 | 4.7 | -10.8 | 110.5* | -230.7 | 1.7
COC(=O)C1=C(C)N(Cc2ccccc2)C(=NCc2ccco2)N[C@H]1c1cccc(F)c1 | 0.4 | x | x | 41.5 | -2.7
O=C(COC(=O)Cc1ccc(Br)cc1)NCc1ccccc1 | 0.4 | x | x | x | x
CC1Cc2cc(S(=O)(=O)NCc3ccccc3)ccc2N1C(=O)C1CC1 (stereo unspecified) | 11.5 | -4.7 | -10.5 | 9.2 | 10.4
CCOc1ccc(NC(=O)CCC(=O)N/N=C/c2ccc3c(c2)OCO3)cc1 | 2.0 | 110.7* | -1.8 | 22.5 | -6.6
CC(C)c1cc(Cn2c3ccccc3c(=O)n2C(C)Cn2cc(COc3ccccc3)nn2)on1 (stereo unspecified) | -1.5 | x | x | x | x
CCOc1ccc(C(=O)C(C)OC(=O)Cn2c(C)csc2=O)cc1 (stereo unspecified) | -1.3 | -2.0 | x | 12.1 | -0.3
COc1ccc(-c2csc(-c3ccc(O)cc3)n2)cc1 | 10.1 | -7.3 | 89.9* | -25.6 | 6.2
C#CCOCCOCCOCCNc1nc(N2CCN(C(=O)CCCCCCCCCCNC(=O)[C@H]([C@@H](C)CC)n3cc(CCCCCN)nn3)CC2)nc(N2CCN(C(=O)CCCCCCCCCCNC(=O)[C@H]([C@@H](C)CC)n3cc(CCCCN=C(N)N)nn3)CC2)n1 | -15.0 | x | -15.4 | -19.7 | 97.7*
CC(=O)Nc1ccc(C2=CC(=O)C[C@H](c3ccc4c(c3)OCO4)C2)cc1 | -1.6 | x | 12.9 | -4.3 | 91.4*
Cc1noc(C)c1COc1cccc(C(=O)Nc2ccc(OCc3ccccc3)cc2)c1 | -0.9 | 0.3 | 98.0* | 14.9 | 3.0
CNC(=O)COc1coc(CN2CCN(c3ccc(OC)cc3)CC2)cc1=O | -0.7 | 4.0 | -10.4 | -4.1 | x
COc1ccc(Cl)cc1NC(=O)CSc1nnc(-c2ccco2)o1 | 0.2 | 0.7 | -8.7 | 17.9 | -2.5
O=C(NCc1ccccc1)C(C1CC1)n1c(Cc2cc(F)cc(F)c2)nc2ccccc21 (stereo unspecified) | -0.5 | x | x | x | x
NCCNC(=O)Cn1c(=O)c2c3c(sc2n(Cc2ccccc2)c1=O)CCCC3 | -1.0 | 7.5 | -28.7 | 15.5 | 4.5
Cc1ccc(S(=O)(=O)NNC(=O)c2ccc(NC(=O)C3CC3)cc2)cc1 | 3.4 | 111.4* | 4.4 | 10.6 | 2.2
Cc1[nH]n(-c2ccccc2)c(=O)c1/C=N/NC(=O)COc1ccccc1[N+](=O)[O-] | 1.5 | -42.0 | 12.6 | 36.1 | 75.8*
CCCCCN=Cc1c(C)[nH]n(-c2nc3ccccc3s2)c1=O | 1.3 | 5.2 | -18.0 | 26.8 | 90.4*
CCN(CC)c1nc(SCCOC(=O)Nc2ccccc2)nc(N(CC)CC)n1 | 5.3 | 4.8 | 80.6* | 17.5 | 7.8
N=c1c(C(=O)NC2CCCCC2)cc2c(=O)n3ccccc3nc2n1Cc1ccccc1 | -1.2 | -23.2 | 1.0 | 25.3 | 10.6
Cc1nc(NC(=O)c2c(-c3ccccc3)noc2C)sc1C(=O)N(C)C | 0.2 | 120.4* | 24.1 | -2.1 | 4.5
Cc1cc2c(cc(C(=O)OCC(=O)NCc3ccco3)n2C)s1 | 0.0 | 101.8* | 37.9 | 12.8 | -17.4
CCc1nc2ccc(C(=O)NCCC(C)C)cn2c1N(CC)CCOC | 0.1 | x | x | x | x
Cc1ccc2nsnc2c1NC(=O)COc1ccccc1F | 1.9 | 113.9* | -14.6 | 3.2 | -0.1
SMILES | MPTP block | Calb FLC | CSC inhib | Mdm2 MdmX PPI | Beta apoptosis
CC(C)C(=O)Nc1cccc(NC(=S)NC(=O)c2ccccc2Cl)c1 | 2.4 | 21.4 | 6.7 | 3.1 | 4.1
c1ccc(-c2nc3c4ccccc4ccn3c2Cc2ccsc2)cc1 | 0.4 | x | x | x | x
CC(C)OCCCNc1ncnc2c1[nH]c1ccccc12 | 23.8 | 5.9 | x | 1.0 | 125.2*
COc1ccc(-c2cn(-c3ccc(Cl)cc3)c3[n+]2CCCCC3)cc1 | 3.7 | -20.9 | 17.4 | 21.6 | 99.7*
CCN(CC)CCCNC(=S)N1CCN(c2nc(-c3ccc(F)cc3)cs2)CC1 | 12.4 | -8.4 | 93.3* | 47.1 | 17.4
NC(=S)N/N=C/c1ccc(C23CC4CC(CC(C4)C2)C3)cc1 | x | -1.7 | 113.2* | 46.1 | 77.1*
O=C(CN1CCCCC1)Nc1cccc(Cl)c1 | -0.7 | 6.2 | -9.2 | -9.2 | -2.5
CC(C(=O)N(C)C1CCS(=O)(=O)C1)N1C(=O)/C(=C/c2ccc(F)cc2)SC1=S (stereo unspecified) | 0.1 | -3.2 | 30.5 | 35.5 | -10.8
COc1ccc(C(O)c2nc(-c3cccc4cccnc34)cs2)cc1 (stereo unspecified) | -1.0 | x | x | x | x
CC(C)(CN1CCN(C(c2ccccc2)c2ccccc2)CC1)NS(=O)(=O)c1ccccc1 | 2.2 | -1.4 | 97.9* | 5.9 | 15.4
Cc1cccc(C(=O)Nc2ccc(C(=O)/C=C/c3cccnc3)cc2)c1 | 1.1 | 9.7 | 51.9 | x | 100.7*
